Data published in PubChem BioAssay (Tox21).
Results filed as inconclusive are left out. Calls of active or inactive are those of the source. Unless noted, calls follow the shape of the dose curve; as a rule, active = well fitted curve in the direction sought with a large enough effect in the repeat runs; inconclusive = weak or mixed curves; inactive = no such curve, though single readings can be large; an effect the other way counts as inactive or inconclusive.

How the values were obtained:
[1] = qHTS assay for small molecule agonists of the p53 signaling pathway (AID 651631; calls by dose curve; also: nearly all actives have a fitted effect of over 15% in size)
In short: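 HCT-116 cells carrying a beta-lactamase reporter under p53 response elements were dosed with compound for 16 h at 37 °C. LiveBLAzer B/G FRET substrate was then added for 2 h at room temperature, and fluorescence intensity was read to detect pathway agonism.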

[2] = qHTS assay for small molecules that induce genotoxicity in human embryonic kidney cells expressing luciferase-tagged ATAD5 (AID 651632); also: nearly all actives have a fitted effect of over 15% in size
In short: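 DMSO vehicle served as the control. HEK293T reporter cells, 16 hr at 37C, then 30 min Amplite at room temperature; ATAD5 induction is measured as luciferase activity.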

[3] = qHTS assay for small molecule agonists of the p53 signaling pathway - cell viability (AID 651633; calls by dose curve;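 also: p53RE-bla HCT reporter cells with a stable beta-lactamase p53 reporter; series mostly up to about 83 µM; nearly all actives have a fitted effect of over 30% in size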)
In short: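 Viability counter-read: CellTiter-Glo luminescence (30 min, room temperature) in the same p53RE-bla plates. These plates had been exposed to compounds for 16 h at 37 C.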

[4] = qHTS assay for small molecules that induce genotoxicity in human embryonic kidney cells expressing luciferase-tagged ATAD5 - cell viability (AID 651634; calls by dose curve; also: nearly all actives have a fitted effect of over 25% in size)
In short: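 Here HEK293T cells with the ATAD5 luciferase reporter are incubated with test compounds for 15.5 hr, and cytotoxicity is then gauged by measuring protease activity in live cells using fluorescence.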

[5] = qHTS assay for small molecule disruptors of the mitochondrial membrane potential - cell viability (AID 720634; calls by dose curve;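 also: human HepG2 liver cancer cells; series mostly up to about 83 µM; nearly all actives have a fitted effect of over 20% in size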)
In short: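 Viability of HepG2 cells is scored from ATP content by luminescence; cells are exposed to compound for 1 hr at 37 C and 5% CO2, then dosed with m-MPI dye before the CellTiter-Glo reagent.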

[6] = qHTS assay for small molecule disruptors of the mitochondrial membrane potential (AID 720635); also: potency is read from the fitted curve at half-maximal effect
In short: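 Mitochondrial membrane potential tracked with Mito-MPS dye, red aggregates (ex 540/em 590 nm) against green monomers (ex 490/em 535 nm). Compound treatment 1 hr at 37C, dye 30 min in HepG2.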

[7] = qHTS assay to test for compound auto fluorescence at 590 nm (red) in HepG2 cells (AID 720674)
In short: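 We screened compounds on adherent HepG2 cells, incubating them for an hour at 37 C in 5% CO2 before reading emission at 590 nm under 540 nm excitation; values reflect equivalence to Rose Bengal sodium fluorescence.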

[8] = qHTS assay to test for compound auto fluorescence at 535 nm (green) in HepG2 cells (AID 720675)
[9] = qHTS assay to test for compound auto fluorescence at 460 nm (blue) in HEK293 cells (AID 720678)
In short: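 Blue-channel (Ex/Em 405/460 nm) intensity measured in HEK293 cultures after overnight compound exposure at 37C; signal expressed relative to triamterene. Cells plated 2,000 per well in 10% dialyzed FBS medium and allowed 4-5 hr to attach.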

[10] = qHTS assay to test for compound auto fluorescence at 590 nm (red) in HEK293 cells (AID 720679)
In short: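 Red-channel autofluorescence (Ex/Em 540/590 nm; Rose Bengal sodium reference) was measured after overnight 37C, 5% CO2 exposure of attached HEK293 cells, 2,000 per well in medium with 10% dialyzed FBS.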

[11] = qHTS assay to test for compound auto fluorescence at 535 nm (green) in HEK293 cells (AID 720680)
[12] = qHTS assay to test for compound auto fluorescence at 460 nm (blue) in HEK293 cell free culture (AID 720681)
In short: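 Blue fluorescence (Ex 405/Em 460 nm, triamterene-equivalent) was read immediately after pin transfer of compound or DMSO into medium (DMEM, 10% FBS) without cells.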

[13] = qHTS assay to test for compound auto fluorescence at 535 nm (green) in HEK293 cell free culture (AID 720682)
In short: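 Green-label autofluorescence (485 nm excitation, 535 nm emission) measured on compound added to cell-free culture medium (DMEM, 10% FBS). Output is expressed relative to fluorescein.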

[14] = qHTS assay to test for compound auto fluorescence at 590 nm (red) in HEK293 cell free culture (AID 720683)
In short: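 Red-channel autofluorescence of compounds in culture medium (DMEM, 10% FBS), no cells, measured at 540/590 nm. Rose Bengal sodium is the reference fluorophore for equivalence.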

[15] = qHTS assay to test for compound auto fluorescence at 590 nm (red) in HepG2 cell free culture (AID 720684)
In short: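 No cells present: MEM + 10% FBS only. Compound pinned in, red label read (540/590 nm). Activity = fluorescence equivalent to Rose Bengal sodium.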

[16] = qHTS assay to test for compound auto fluorescence at 460 nm (blue) in HepG2 cell free culture (AID 720685)
In short: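 Cell-free plates of MEM plus 10% FBS received 23 nL compound or DMSO vehicle; blue-channel (405/460 nm) intensity scored against triamterene as reference fluorophore.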

[17] = qHTS assay to test for compound auto fluorescence at 535 nm (green) in HepG2 cell free culture (AID 720686)
[18] = qHTS assay to test for compound auto fluorescence at 460 nm (blue) in HepG2 cells (AID 720687)
In short: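 Blue-channel autofluorescence (Ex/Em 405/460 nm, triamterene-equivalent) was measured after 1 hr compound exposure at 37 C, 5% CO2. Cells were HepG2, plated overnight at 37 C in MEM plus 10% FBS.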

[19] = molecular target: Glucocorticoid receptor (Homo sapiens) (UniProt P04150); test: qHTS assay to identify small molecule agonists of the glucocorticoid receptor (GR) signaling pathway (AID 720691; active = well fitted activation curve with a large enough effect in the signal ratio in the repeat runs, not every such curve was filed as active; the % refers to the signal ratio)
Sequence of Glucocorticoid receptor (Homo sapiens) (P04150 whole entry, looked up): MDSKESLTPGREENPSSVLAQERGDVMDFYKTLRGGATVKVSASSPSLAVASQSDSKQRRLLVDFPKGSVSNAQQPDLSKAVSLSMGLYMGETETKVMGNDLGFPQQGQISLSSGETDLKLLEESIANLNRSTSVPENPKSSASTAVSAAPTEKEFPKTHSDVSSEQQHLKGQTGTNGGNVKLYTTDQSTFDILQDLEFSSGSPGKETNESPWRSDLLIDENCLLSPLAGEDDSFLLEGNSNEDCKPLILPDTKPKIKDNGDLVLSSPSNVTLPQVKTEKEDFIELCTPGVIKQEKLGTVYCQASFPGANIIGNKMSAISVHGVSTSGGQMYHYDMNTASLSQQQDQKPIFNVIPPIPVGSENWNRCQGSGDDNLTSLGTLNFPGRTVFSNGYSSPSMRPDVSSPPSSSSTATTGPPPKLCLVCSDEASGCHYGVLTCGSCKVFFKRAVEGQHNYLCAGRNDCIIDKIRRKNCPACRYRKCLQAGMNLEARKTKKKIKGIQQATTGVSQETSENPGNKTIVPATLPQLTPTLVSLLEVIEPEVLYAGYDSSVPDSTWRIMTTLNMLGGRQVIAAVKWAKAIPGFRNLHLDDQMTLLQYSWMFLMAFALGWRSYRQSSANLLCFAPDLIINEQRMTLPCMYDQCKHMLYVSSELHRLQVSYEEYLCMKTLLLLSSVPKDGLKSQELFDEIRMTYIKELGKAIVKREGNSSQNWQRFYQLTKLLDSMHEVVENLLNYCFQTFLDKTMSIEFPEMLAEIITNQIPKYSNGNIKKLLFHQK
In short: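 Compounds in DMSO, alongside positive controls, were added to GR-bla HeLa reporter cells and incubated 18 h at 37 C; GRE-driven beta-lactamase was detected by fluorescence after 2 h with FRET substrate at room temperature.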

[20] = molecular target: Glucocorticoid receptor (Homo sapiens) (UniProt P04150); test: qHTS assay to identify small molecule antagonists of the glucocorticoid receptor (GR) signaling pathway (AID 720692; active = well fitted inhibition curve with a large enough effect in the signal ratio in the repeat runs, not every such curve was filed as active; the % refers to the signal ratio)
In short: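 In a 1536-well cell format, compounds were added 4 h after seeding GR-bla HeLa cells, together with dexamethasone at 5 nM final; reporter activity was measured by FRET-substrate fluorescence following 18 h at 37 C.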

Measured: Potency

O=C(COCCOCCOCC(=O)Nc1c(I)cc(I)c(C(=O)O)c1I)Nc1c(I)cc(I)c(C(=O)O)c1I
inactive: [1] | [2] | [3] | [4] | [5] | [6] | [7] | [8] | [9] | [10] | [11] | [12] | [13] | [14] | [15] | [16] | [17] | [18] | [19] | [20]

O=C1c2ccccc2-c2ccccc21
active: [6] 55.9 µM
inactive: [1] | [2] | [3] | [4] | [5] | [7] | [8] | [9] | [10] | [11] | [12] | [13] | [14] | [15] | [16] | [17] | [18] | [20]

O=C(O)CCNC(=O)c1ccccc1
inactive: [1] | [2] | [3] | [4] | [5] | [6] | [7] | [8] | [9] | [10] | [11] | [12] | [13] | [14] | [15] | [16] | [17] | [18] | [20]

C[C@H](CCC(=O)NCC(=O)O)[C@H]1CC[C@H]2[C@@H]3[C@H](O)C[C@@H]4C[C@H](O)CC[C@]4(C)[C@H]3C[C@H](O)[C@]12C
inactive: [1] | [2] | [3] | [4] | [5] | [6] | [7] | [8] | [9] | [10] | [11] | [12] | [13] | [14] | [15] | [16] | [17] | [18] | [19] | [20]

FC(F)(F)/C(=N\OCC1OCCO1)c1ccc(Cl)cc1
inactive: [1] | [2] | [3] | [4] | [5] | [6] | [7] | [8] | [9] | [10] | [11] | [12] | [13] | [14] | [15] | [16] | [17] | [18] | [19] | [20]

CC(C)COC(=O)/C=C/c1ccccc1
inactive: [1] | [2] | [3] | [4] | [5] | [6] | [7] | [8] | [9] | [10] | [11] | [12] | [13] | [14] | [15] | [16] | [17] | [18]
